Molecules are shown by their SMILES. Values joined by “and” are separate entries in the source; they are usually repeats but may differ in a detail not shown here. Equal values may be shown once. Results filed as inconclusive are left out. Active and inactive are the calls of the source. Unless noted, calls follow the shape of the dose curve; as a rule, active = well fitted curve in the direction sought with a large enough effect in the repeat runs; inconclusive = weak or mixed curves; inactive = no such curve, though single readings can be large; an effect the other way counts as inactive or inconclusive.

Assay [1] in a line: qHTS assay for small molecule agonists of the p53 signaling pathway (AID 651631; calls by dose curve; also: nearly all actives have a fitted effect of over 15% in size; also: potency is read from the fitted curve at half-maximal effect). The method in brief: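 HCT-116 p53RE-bla reporter line, 16 h compound treatment at 37 °C, then fluorescence after 2 h with B/G FRET substrate.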
The nature of assay [2]: qHTS assay for small molecules that induce genotoxicity in human embryonic kidney cells expressing luciferase-tagged ATAD5 (AID 651632). Also: nearly all actives have a fitted effect of over 15% in size. A digest of the protocol:
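Reporter cells (HEK293T) express luciferase-tagged ATAD5, a protein that accumulates after DNA damage. Treat 16 hr at 37C/5% CO2, add Amplite, wait 30 min at RT, and read luminescence.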

A short description of assay [3]: qHTS assay for small molecule agonists of the p53 signaling pathway - cell viability (AID 651633; calls by dose curve;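 also: p53RE-bla HCT reporter cells with a stable beta-lactamase p53 reporter; series mostly up to about 83 µM; nearly all actives have a fitted effect of over 30% in size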). The method in brief:
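Viability counter-read: CellTiter-Glo luminescence (30 min, room temperature) in the same p53RE-bla plates. These plates had been exposed to compounds for 16 h at 37 C.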

The nature of assay [4]: qHTS assay for small molecules that induce genotoxicity in human embryonic kidney cells expressing luciferase-tagged ATAD5 - cell viability (AID 651634; calls by dose curve; also: nearly all actives have a fitted effect of over 25% in size). The method in brief: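 Seeding of 2,000 HEK293T ATAD5-luciferase cells per well preceded pin-tool compound transfer. Plates sat 15.5 hr at 37C under 5% CO2, then fluorescence was read after 30 min with CellTiter-Fluor.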

Assay [5] can be described thus: qHTS assay for small molecule disruptors of the mitochondrial membrane potential - cell viability (AID 720634; calls by dose curve;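 also: human HepG2 liver cancer cells; series mostly up to about 83 µM; nearly all actives have a fitted effect of over 20% in size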). The method in brief:
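Measuring cytotoxicity alongside mitochondrial potential, the screen quantified ATP by luminescence in HepG2 cells after 1 hr compound incubation and a 30 min room-temperature CellTiter-Glo step.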

A short description of assay [6]: qHTS assay for small molecule disruptors of the mitochondrial membrane potential (AID 720635). The method in brief:
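Mitochondrial membrane potential tracked with Mito-MPS dye, red aggregates (ex 540/em 590 nm) against green monomers (ex 490/em 535 nm). Compound treatment 1 hr at 37C, dye 30 min in HepG2.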

Assay [7] can be described thus: qHTS assay to test for compound auto fluorescence at 590 nm (red) in HepG2 cells (AID 720674). The method in brief: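 Red autofluorescence (Ex/Em 540/590 nm, Rose Bengal sodium equivalents) was measured in HepG2 cells, 2,000 per well in MEM plus 10% FBS, plated overnight at 37 C. Readings were taken 1 hr after adding 23 nL compound or DMSO, at 37 C and 5% CO2.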
The nature of assay [8]: qHTS assay to test for compound auto fluorescence at 535 nm (green) in HepG2 cells (AID 720675).
A short description of assay [9]: qHTS assay to test for compound auto fluorescence at 460 nm (blue) in HEK293 cells (AID 720678). Also: potency is read from the fitted curve at half-maximal effect. A digest of the protocol: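 Measured: blue fluorescence (Ex 405/Em 460 nm) of compound-treated HEK293 cells, incubated overnight at 37C with 5% CO2 and scaled to triamterene equivalents.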
The nature of assay [10]: qHTS assay to test for compound auto fluorescence at 590 nm (red) in HEK293 cells (AID 720679). The method in brief:
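Using HEK293 cells at 2,000 per well, the screen added 23 nL of each compound after cell attachment and incubated overnight (37C, 5% CO2). The plate reader then captured red-label fluorescence, Ex/Em 540/590nm.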

A short description of assay [11]: qHTS assay to test for compound auto fluorescence at 535 nm (green) in HEK293 cells (AID 720680).
Assay [12] in a line: qHTS assay to test for compound auto fluorescence at 460 nm (blue) in HEK293 cell free culture (AID 720681). Also: potency is read from the fitted curve at half-maximal effect. A digest of the protocol:
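Blue fluorescence (Ex 405/Em 460 nm, triamterene-equivalent) was read immediately after pin transfer of compound or DMSO into medium (DMEM, 10% FBS) without cells.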

Assay [13] can be described thus: qHTS assay to test for compound auto fluorescence at 535 nm (green) in HEK293 cell free culture (AID 720682). A digest of the protocol: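 Steps: dispense DMEM/10% FBS into empty wells; pin in compound or DMSO; measure fluorescence at 485/535 nm. Values are fluorescein equivalents.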
Assay [14] is described as follows: qHTS assay to test for compound auto fluorescence at 590 nm (red) in HEK293 cell free culture (AID 720683). The method in brief: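 Red-channel autofluorescence of compounds in culture medium (DMEM, 10% FBS), no cells, measured at 540/590 nm. Rose Bengal sodium is the reference fluorophore for equivalence.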
The nature of assay [15]: qHTS assay to test for compound auto fluorescence at 590 nm (red) in HepG2 cell free culture (AID 720684). The method in brief: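 Steps: dispense MEM/10% FBS medium, no cells; pin compound or DMSO vehicle; read red channel, Ex/Em 540/590 nm. Output given as Rose Bengal sodium equivalents.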
Assay [16] in a line: qHTS assay to test for compound auto fluorescence at 460 nm (blue) in HepG2 cell free culture (AID 720685). Also: potency is read from the fitted curve at half-maximal effect. The method in brief:
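Compound (23 nL) or DMSO pinned into cell-free MEM with 10% FBS; blue fluorescence read at 405/460 nm excitation/emission, expressed as auto-fluorescence equivalency to triamterene.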

The nature of assay [17]: qHTS assay to test for compound auto fluorescence at 535 nm (green) in HepG2 cell free culture (AID 720686).
The nature of assay [18]: qHTS assay to test for compound auto fluorescence at 460 nm (blue) in HepG2 cells (AID 720687). Also: potency is read from the fitted curve at half-maximal effect. The method in brief: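 Blue-channel autofluorescence (Ex/Em 405/460 nm, triamterene-equivalent) was measured after 1 hr compound exposure at 37 C, 5% CO2. Cells were HepG2, plated overnight at 37 C in MEM plus 10% FBS.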
The target in assay [19] is Glucocorticoid receptor (Homo sapiens) (UniProt P04150). Briefly: qHTS assay to identify small molecule agonists of the glucocorticoid receptor (GR) signaling pathway (AID 720691; active = well fitted activation curve with a large enough effect in the signal ratio in the repeat runs, not every such curve was filed as active; the % refers to the signal ratio). A digest of the protocol: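 Reporter read-out: fluorescence intensity following 2 h room-temperature LiveBLAzer B/G FRET substrate loading. Prior step: GR-bla HeLa cells held 4 h, then treated 18 h at 37 C.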
Glucocorticoid receptor (Homo sapiens), sequence (P04150 whole entry, looked up): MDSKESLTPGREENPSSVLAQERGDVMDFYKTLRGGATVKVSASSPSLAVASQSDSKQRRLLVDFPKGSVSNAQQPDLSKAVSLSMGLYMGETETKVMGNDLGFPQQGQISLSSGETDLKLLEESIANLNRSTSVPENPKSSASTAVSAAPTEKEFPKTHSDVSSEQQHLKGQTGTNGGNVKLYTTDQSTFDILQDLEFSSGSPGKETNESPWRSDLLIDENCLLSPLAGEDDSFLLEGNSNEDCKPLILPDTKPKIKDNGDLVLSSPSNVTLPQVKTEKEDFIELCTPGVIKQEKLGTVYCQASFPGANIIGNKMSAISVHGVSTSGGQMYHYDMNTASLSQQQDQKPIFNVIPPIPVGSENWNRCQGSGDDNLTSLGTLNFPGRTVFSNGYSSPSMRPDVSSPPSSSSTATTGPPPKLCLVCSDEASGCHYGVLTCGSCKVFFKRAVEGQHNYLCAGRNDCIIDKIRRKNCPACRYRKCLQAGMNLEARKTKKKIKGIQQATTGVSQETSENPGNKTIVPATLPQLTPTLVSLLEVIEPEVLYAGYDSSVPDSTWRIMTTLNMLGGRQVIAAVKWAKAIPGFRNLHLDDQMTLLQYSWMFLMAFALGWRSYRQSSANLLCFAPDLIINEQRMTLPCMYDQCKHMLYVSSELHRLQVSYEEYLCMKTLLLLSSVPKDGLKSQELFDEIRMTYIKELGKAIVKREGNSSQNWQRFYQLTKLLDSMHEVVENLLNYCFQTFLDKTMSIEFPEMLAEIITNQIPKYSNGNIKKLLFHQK

The target is the same in assay [20]. Briefly: qHTS assay to identify small molecule antagonists of the glucocorticoid receptor (GR) signaling pathway (AID 720692; active = well fitted inhibition curve with a large enough effect in the signal ratio in the repeat runs, not every such curve was filed as active; the % refers to the signal ratio). The method in brief:
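Dexamethasone (5 nM final) stimulated a stably integrated GRE-beta-lactamase reporter in HeLa cells during 18 h co-incubation with compounds; signal was quantified as fluorescence intensity of B/G FRET substrate after 2 h.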
Tags tell the direction and shape of the fitted curve or compound fluorescence and quenching.

Consider `Cc1cc(=O)oc2cc(O)ccc12`, for which the Potency in assay [1] was 61.1 µM (active) and 48.6 µM (active); in assay [9], 11.2 µM [fluorescent] (active) and 39.8 µM [fluorescent] (active) and 35.5 µM [fluorescent] (active); in [12], 10 µM (active) and 39.8 µM (active) and 35.5 µM (active); in assay [16] it was 10 µM [fluorescent] (active) and 39.8 µM [fluorescent] (active); in assay [18], 10 µM [fluorescent] (active) and 39.8 µM [fluorescent] (active). For the same compound, the Potency entry in [2], in [3], in [4], in [5], in assay [6] and in assay [7] was “inactive” throughout. For the same compound, the Potency result in [8], in assay [10], in assay [11], in [13], in [14] and in [15] was “inactive” in each case. Also, in [17], the Potency entry is “inactive”.
For the compound `CCOC(N)=O`, the Potency entry in [1], in assay [2], in [3], in [4], in [5] and in assay [6] was “inactive” each time. Besides, the Potency result in assay [7], in [8], in [9], in assay [10], in assay [11] and in assay [12] was “inactive” throughout. The Potency result in assay [13], in assay [14], in assay [15], in assay [16], in assay [17] and in assay [18] was “inactive” each time.
`Cc1ncc([N+](=O)[O-])n1CCO`: the Potency result in assay [1], in assay [2], in assay [3], in [4], in assay [5] and in [6] was “inactive” in each case. The Potency entry in assay [7], in assay [8], in assay [9], in assay [10], in assay [11] and in assay [12] was “inactive” throughout. Moreover, the Potency result in assay [14], in assay [15], in assay [16], in assay [17] and in assay [18] was “inactive” in each case.
For the compound `Cc1ncc([N+](=O)[O-])n1C`, the Potency entry in [1], in assay [2], in assay [3], in assay [4], in assay [5] and in [6] was “inactive” in each case. Further, the Potency entry in assay [7], in assay [8], in assay [9], in assay [10], in assay [11] and in assay [12] was “inactive” each time. The Potency entry in [14], in assay [15], in [16], in assay [17], in assay [18] and in assay [19] was “inactive” throughout. Besides, the Potency result in [20] was “inactive”.
Consider `NC(CO)(CO)CO`, for which the Potency entry in [1], in [2], in [3], in [4], in assay [5] and in [6] was “inactive” throughout. In addition, the Potency entry in assay [7], in assay [8], in assay [9], in [10], in assay [11] and in assay [12] was “inactive” in each case. In addition, the Potency entry in assay [14], in assay [15], in [16], in [17], in [18] and in assay [19] was “inactive” throughout. Besides, the Potency result in [20] is “inactive”.
Turning to `NS(=O)(=O)c1cc2c(cc1Cl)NCNS2(=O)=O`, the Potency entry in [1], in [2], in assay [3], in assay [4], in assay [5] and in [6] was “inactive” in each case. Also, the Potency result in assay [7], in assay [8], in [9], in [10], in [11] and in [12] was “inactive” in each case. Moreover, the Potency entry in assay [13], in assay [14], in assay [15], in assay [16], in assay [17] and in [18] was “inactive” throughout. In addition, the Potency result in assay [19] and in assay [20] was “inactive” each time.

Values taken from PubChem BioAssay (Tox21).
